Several values for one entry are separate records, joined by “and”; a condition that tells them apart may be missing. Equal values may be shown once. The whole screen tested about 420,000 compounds, of which about 64,000 (15%) were called active. Inconclusive results (about 27%) are left out. Calls follow the shape of the dose curve; as a rule, active = well fitted inhibition curve with a large enough effect; inconclusive = small, poorly fitted or top-dose-only effect; inactive = flat fitted curve, though single readings scatter. A selection follows.
% is scaled to controls: 0 for no effect and ±100 for the full control effect; potency is read from the fitted curve at half-maximal effect.

The experiment can be described thus: qHTS for Inhibitors of human tyrosyl-DNA phosphodiesterase 1 (TDP1): qHTS in cells in absence of CPT. Also: nearly all actives have a fitted effect of over 55% in size. To be noted: DT40 Tdp1-/- hTDP1 cells, no CPT, ATP luminescence, 48 h; activity change, negative = growth inhibition: at 46.2 µM (top of the series). The essentials: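 Growth of hTDP1-complemented DT40 Tdp1-knockout cells is measured by ATP luminescence after at least 48 hr compound exposure at 37 °C, with DMSO substituting for the 20 nM CPT used in the parallel screen.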
(Quantitative high-throughput screening tests each substance at several concentrations.)
Consider `CNc1cc(-c2c(C)noc2C)ncn1`, for which the Potency was 14.6 µM (active).
Still for that read-out and setting: as for `O=C(Nc1ccn(Cc2ccc(F)cc2)n1)c1ccncc1`, the figure is 11.6 µM (active).
On to `Cc1ccc(NC(=O)c2cccc(N(C)C)c2)cc1NC(=O)c1ccc(O)cc1`, for which the “activity change, negative = growth inhibition” value was -28.1% (inactive).
Same read-out and setting: to `N#CC(=C1CCCC1)c1nc(-c2ccc(Cl)cc2)cs1` belongs -27.4% (inactive).
Take `CC1CCCCC1NC(=O)Cn1c(=O)cnc2ccccc21` (centres undefined): the “activity change, negative = growth inhibition” value was -4.01% (inactive).
Still for that read-out and setting: as for `COc1cc(-c2nnc(NC(=O)C3=COCCO3)o2)cc(OC)c1OC`, the figure is 5.88% (inactive); as for `O=C(Nc1ccccc1F)c1ccc2c(c1)OCO2`, -4.9% (inactive).
Still for that read-out and setting: as for `O=S(=O)(NCc1ccccn1)c1ccc(Br)s1`, the figure is -29.1% (inactive); as for `O=C(CSc1nc2c(c(=O)[nH]1)CN(Cc1ccc3c(c1)OCO3)CC2)Nc1cc(F)ccc1F`, -18.4% (inactive).
Consider `Cc1cc(NS(=O)(=O)c2ccc(NC(=O)c3ccccc3C)cc2)nc(C)n1`, for which the Potency entry was “inactive”.
In the case of `NS(=O)(=O)c1cc(C(=O)OCC(=O)NNC(=O)c2ccccc2)ccc1Cl`, the “activity change, negative = growth inhibition” value is 4.14% (inactive).
The same measure, in the same setting: to `O=C(Nn1cnnc1)c1ccc([N+](=O)[O-])cc1` belongs -4.36% (inactive); to `CC(C)(C)Cc1nnc(NC(=O)c2cc(-c3ccccc3)nc3ccccc23)s1`, -26.7% (inactive); to `Cc1cc2nn(-c3ccc(Cl)cc3)nc2cc1NC(=O)C(C)C`, -7.99% (inactive).
Same read-out and setting: to `COc1cc(C(=O)OCCCN2CCOCC2)cc(OC)c1OC` belongs 11.1% (inactive); to `CC(C)c1nccn1S(=O)(=O)c1cc([N+](=O)[O-])ccc1Cl`, -15% (inactive).
Consider `COc1ccc(-c2csc3nc(-c4ccccc4F)oc(=O)c23)cc1OC`, for which the Potency was 16.4 µM (active).
Consider `CC(/C=C/c1ccccc1)=N\NC(=O)C1CC1(C)c1ccccc1` (centres undefined), for which the Potency was 18.4 µM (active).
As to `Cn1c(=O)c2c(nc(NCCc3ccccc3)n2Cc2ccccc2Br)n(C)c1=O`, the “activity change, negative = growth inhibition” value is -22.3% (inactive).
Regarding `CCNS(=O)(=O)c1ccc(CCC(=O)N2CCN(c3cc(Cl)ccc3C)CC2)cc1`, the Potency was 11.6 µM (active).
Same read-out and setting: to `CC1CCN(C(=O)Cn2nnnc2CN2CCOCC2)CC1` belongs “inactive”.
Take `Nc1ncnc2c1ncn2[C@@H]1O[C@H](C(=O)N2CCSC2)[C@@H](O)[C@H]1O`: the “activity change, negative = growth inhibition” value is -25.8% (inactive).
In the case of `CC(C)c1ccc(NC(=O)CCN2C(=O)c3ccc([N+](=O)[O-])cc3C2=O)cc1`, the “activity change, negative = growth inhibition” value is -9.27% (inactive).
On the same count and under the same terms, to `COCC1CCCN(C(=O)c2ccc3oc(C(C)C)nc3c2)C1` (centres undefined) belongs 6.37% (inactive).
`O=S1(=O)C[C@@H](N2CCN(CCO)CC2)[C@H](COCc2ccccc2)N1`: the “activity change, negative = growth inhibition” value is 20.9% (inactive).
For `CCCCNC(=O)CSc1nc2n[nH]c(C)c2c(=N)n1-c1cccc(Cl)c1C`, the Potency was 20.6 µM (active) and 9.2 µM (active).
For `N#CCC(=O)NC1CCC(CC2CCC(NC(=O)CC#N)CC2)CC1` (centres undefined), the “activity change, negative = growth inhibition” value was 4.54% (inactive).
The same measure, in the same setting: as for `COc1cc(C(=O)OCc2ccc([N+](=O)[O-])cc2)cc(OC)c1OC`, the figure is -7.17% (inactive).
As to `CC(=O)Nc1ccc(S(=O)(=O)NCC2CCC(C(=O)NCCc3ccccc3)CC2)cc1` (centres undefined), the Potency result is “inactive”.
For the compound `COc1ccccc1CCC(=O)OCC(=O)N1CCN(S(=O)(=O)c2ccc(C)cc2C)CC1`, the Potency was 23.1 µM (active).
For the compound `O=C(CCC(=O)c1cccs1)Nc1nc2ccccc2s1`, the “activity change, negative = growth inhibition” value was -1.45% (inactive).
In the case of `CCCCn1c(N)c(N(CCOC)C(=O)CSCC(=O)Nc2cccc(C)c2)c(=O)[nH]c1=O`, the “activity change, negative = growth inhibition” value was -0.682% (inactive).
Regarding `CC(Oc1ccc(F)cc1F)C(=O)/C=C/N(C)C` (centres undefined), the “activity change, negative = growth inhibition” value was -3.1% (inactive).
For `COC(=O)CN1C(=S)N(c2ccccc2)C(=O)C1CC(=O)Nc1ccc(Cl)cc1` (centres undefined), the “activity change, negative = growth inhibition” value is -25.1% (inactive).
For the compound `Cc1ccc(/C=C2\CCn3c2nc2cc(C(=O)O)ccc2c3=O)c(C)c1`, the “activity change, negative = growth inhibition” value was -17.8% (inactive).
In the case of `CCC(CC)NC(=O)CSc1nnc(-c2c[nH]c3ccccc23)o1`, the “activity change, negative = growth inhibition” value was -25.7% (inactive).
On the same count and under the same terms, to `COc1ccc(OC)c(NC(=O)Cc2cccs2)c1` belongs -10.7% (inactive); to `Cc1ccc(OCC(=O)Oc2ccccc2[N+](=O)[O-])cc1`, 0.798% (inactive).
On to `CCOC(=O)C1CCC(CN(Cc2ccc(OC)cc2)S(=O)(=O)c2ccc(F)c(C(=O)Nc3cc(C)ccc3C)c2)CC1` (centres undefined), for which the “activity change, negative = growth inhibition” value is -11.9% (inactive).
For the compound `O=C(Cn1c(=O)nc(-c2ccccc2)c2cc(Cl)ccc21)NCc1ccc(Cl)cc1`, the Potency was 23.1 µM (active).
Take `Nc1c(-c2ccc(F)cc2)cnn1C1CCS(=O)(=O)C1` (centres undefined): the “activity change, negative = growth inhibition” value is -14.5% (inactive).
The same measure, in the same setting: to `COc1ccc(S(=O)(=O)NCC(c2ccc(N(C)C)cc2)N2CCc3ccccc32)cc1OC` (centres undefined) belongs -27.6% (inactive); to `Cc1cc(=O)n2nc(N3CCCC(C(=O)NCc4cccc(Cl)c4)C3)sc2n1` (centres undefined), 20.8% (inactive).
Same read-out and setting: to `Cc1nnc(SCC(=O)N2CCc3ccccc32)n1-c1ccccc1` belongs -15.9% (inactive).
Same read-out and setting: to `O=C(CSCc1ccc([N+](=O)[O-])cc1)Nc1cccc(C(=O)Nc2ccccc2C(=O)O)c1` belongs -1.66% (inactive); to `CC(=O)Nc1ccc(S(=O)(=O)NNC(=O)CCc2ccccc2)cc1`, -3.77% (inactive); to `COc1cccc(-c2nc(CS(=O)(=O)CC(=O)NCCc3ccc(OC)c(OC)c3)c(C)o2)c1`, -28.5% (inactive).
For the compound `CCOC(=O)N1CCN(C(=O)c2ccc3nc4cc(Cl)ccc4c(=O)n3c2)CC1`, the “activity change, negative = growth inhibition” value was -13.1% (inactive).
Still for that read-out and setting: to `CCn1cc(C(=O)OCC(=O)Nc2cccc(C)c2)c(=O)c2ccc(C)nc21` belongs -0.576% (inactive).
Still for that read-out and setting: to `CC1(C)CC(=O)C(C2=NC(C)(C)Cc3ccccc32)=C(O)C1` belongs -29.5% (inactive).
As for `COc1ccc(NC(C)=O)cc1NC(=O)CN1CCN(c2ccccn2)CC1`, the “activity change, negative = growth inhibition” value was -3.85% (inactive).
Same read-out and setting: to `COC(=O)N(NC(=O)C(O)(C(C)C)C(C)C)c1ccccc1` belongs 3.81% (inactive).
Still for that read-out and setting: as for `COc1cc(C(=O)N(Cc2ccc(C(C)C)cc2)C2CCS(=O)(=O)C2)cc(OC)c1OC` (centres undefined), the figure is -18.9% (inactive); as for `Cc1nc2cnc(N3CCN(C)CC3)nc2n(CCC#N)c1=O`, 0.2% (inactive).
`C=C(C)CNc1cc(S(=O)(=O)N2CCOCC2)ccc1Oc1ccccc1`: the Potency was 20.6 µM (active).
Take `Cc1occc1C(=O)NC1CCCN(Cc2ccc(CC(C)C)cc2)C1` (centres undefined): the Potency is 20.6 µM (active).
Turning to `O=C(COc1ccc(Cl)cc1[N+](=O)[O-])N1CCCCC1`, the “activity change, negative = growth inhibition” value was -16.3% (inactive).
Still for that read-out and setting: to `COc1ccc(OC)c2[nH]c(=O)c(CCNC(=O)C(C)(C)C)cc12` belongs -3.77% (inactive); to `CC1(C)C(c2cccs2)=[N+]([O-])C2(CCCCC2=O)N1O` (centres undefined), -15.3% (inactive).
Same read-out and setting: as for `c1c2c(cc3sc(N4CCCCC4)nc13)OCCO2`, the figure is -22.8% (inactive); as for `O=C(Cn1cnc2ccccc21)N/N=C/c1ccco1`, 15% (inactive).
Take `Cc1coc(C)c1C(=O)CC1(O)C(=O)N(C)c2ccc(Cl)cc21` (centres undefined): the Potency result was “inactive”.
Same read-out and setting: as for `CSCCC1NC2(C(=O)Nc3ccc(Cl)cc32)[C@@H]2C(=O)N(C3CCCC3)C(=O)[C@H]12` (some centres undefined), the figure is 20.6 µM (active).
For the compound `O=C(O)Cc1ccc(NCc2ccccc2Cl)cc1`, the “activity change, negative = growth inhibition” value was 10.5% (inactive).
Same read-out and setting: as for `O=C(O)c1ccc(COc2c(F)c(F)cc(F)c2F)o1`, the figure is 18.8% (inactive).
The same measure, in the same setting: to `CC(C)NC(=O)c1nn(-c2ccccc2F)nc1CO` belongs -8.91% (inactive).
For `Fc1ccc(/C=N/Nc2nc(-c3cccnc3)nc3ccccc23)cc1`, the Potency is 16.4 µM (active).
In the case of `COC(=O)c1cc(C)sc1NC(=O)CC1Nc2ccccc2NC1=O` (centres undefined), the “activity change, negative = growth inhibition” value was -15.1% (inactive).
Turning to `COc1ccc(-n2nc3c(c2NC(=O)Cc2cccc(C)c2)CS(=O)C3)cc1` (centres undefined), the “activity change, negative = growth inhibition” value is -2.75% (inactive).

The record behind these values is PubChem BioAssay AID686978 (National Center for Advancing Translational Sciences (NCATS), 2013).
